Drawing on ChEMBL document CHEMBL3988442, “University of Dundee, Small-Polar-MMV Screening Library” (2021), this text covers Percent Effect for ten compounds.

Structures are written as SMILES. For some assays here: Potency and affinity values are given separately.

Holding throughout (parameters): scale not given: direction of the effect not stated beside the values
Assay [1] addresses Protein translocase subunit SecA (Escherichia coli (strain K12)) (UniProt P10408). Kind of assay: Assay to Identify E. coli SecA ATPase Inhibitors. In kind it is functional. Conditions: 30 µM.
Assay [2] deals with T1, Ubiquitin-activating enzyme e1, putative (Leishmania donovani (strain BPK282A1)) (UniProt E9BSI1).
T1 sequence (whole entry): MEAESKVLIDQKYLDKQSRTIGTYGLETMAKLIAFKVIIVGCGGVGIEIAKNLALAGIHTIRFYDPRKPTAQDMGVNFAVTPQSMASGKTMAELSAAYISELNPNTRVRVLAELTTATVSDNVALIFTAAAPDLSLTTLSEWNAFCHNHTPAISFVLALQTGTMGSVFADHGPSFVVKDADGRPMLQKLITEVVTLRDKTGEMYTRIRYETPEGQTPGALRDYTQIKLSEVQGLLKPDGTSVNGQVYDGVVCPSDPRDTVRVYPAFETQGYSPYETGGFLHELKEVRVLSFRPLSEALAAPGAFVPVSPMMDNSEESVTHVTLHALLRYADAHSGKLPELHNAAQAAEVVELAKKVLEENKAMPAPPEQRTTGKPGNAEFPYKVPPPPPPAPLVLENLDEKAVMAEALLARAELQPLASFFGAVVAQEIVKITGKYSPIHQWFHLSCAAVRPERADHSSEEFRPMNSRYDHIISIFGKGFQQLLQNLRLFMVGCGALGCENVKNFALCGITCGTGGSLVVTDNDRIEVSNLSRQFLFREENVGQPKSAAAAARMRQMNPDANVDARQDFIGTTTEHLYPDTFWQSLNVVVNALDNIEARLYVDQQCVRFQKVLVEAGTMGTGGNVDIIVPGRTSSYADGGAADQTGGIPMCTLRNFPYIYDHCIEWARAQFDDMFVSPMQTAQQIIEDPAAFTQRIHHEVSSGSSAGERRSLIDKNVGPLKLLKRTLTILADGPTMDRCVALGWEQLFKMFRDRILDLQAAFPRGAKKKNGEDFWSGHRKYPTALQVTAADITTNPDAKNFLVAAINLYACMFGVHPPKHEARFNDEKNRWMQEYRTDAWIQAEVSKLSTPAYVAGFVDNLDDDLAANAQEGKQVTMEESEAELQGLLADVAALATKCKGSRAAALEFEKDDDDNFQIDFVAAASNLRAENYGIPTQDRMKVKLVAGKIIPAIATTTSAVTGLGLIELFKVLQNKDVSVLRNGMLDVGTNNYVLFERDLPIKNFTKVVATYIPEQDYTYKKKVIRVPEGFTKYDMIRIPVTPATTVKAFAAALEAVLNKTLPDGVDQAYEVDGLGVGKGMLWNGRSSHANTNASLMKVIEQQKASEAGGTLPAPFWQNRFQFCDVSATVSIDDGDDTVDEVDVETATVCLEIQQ
Kind of assay: Leishmania donovani Ubiquitin Activating Enzyme (LdE1). The class given is functional. As to conditions: 30 µM.

The target of assay [3] is AMP-activated protein kinase, AMPK (Homo sapiens) (UniProt P54646+O43741+P54619+Q9UGJ0+Q9Y478+Q13131+Q9UGI9). Kind of assay: AMP-dependent Kinase enzyme assay. An in vitro enzyme assay that detects ADP turnover that is directly proportional to AMPK activity. This uses naive AMPK that is activated during the assay with MK-8722. The class given is functional. As to conditions: 30 µM.

Assay [4] deals with Sialic acid-binding Ig-like lectin 9 (Homo sapiens) (UniProt Q9Y336). Put plainly: Hs-Siglec9 ALPHAscreen SOP 20170721. As to conditions: 10 µM. On the technique in general: Bead proximity is the source of the signal in Alpha formats.
The next assay has as its system Trypanosoma cruzi. Put plainly: Trypanosoma cruzi phosphomannomutase and mannose-1-phosphate guanylyltransferase assay. In kind it is functional. Conditions: 10 µM.
Assay [5] concerns the target T2, Arginase-2, mitochondrial (Homo sapiens) (UniProt P78540).
T2 sequence (whole entry): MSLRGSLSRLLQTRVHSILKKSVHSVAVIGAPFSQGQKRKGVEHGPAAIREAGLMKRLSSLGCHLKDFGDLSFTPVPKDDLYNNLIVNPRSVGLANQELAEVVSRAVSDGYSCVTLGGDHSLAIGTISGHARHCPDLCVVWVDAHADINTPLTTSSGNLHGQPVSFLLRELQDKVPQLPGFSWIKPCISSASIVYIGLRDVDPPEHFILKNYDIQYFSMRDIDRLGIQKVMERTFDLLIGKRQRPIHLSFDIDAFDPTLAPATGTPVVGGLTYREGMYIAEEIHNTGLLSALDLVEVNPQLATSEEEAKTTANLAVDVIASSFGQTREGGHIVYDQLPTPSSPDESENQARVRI
Put plainly: in vitro enzyme assay to detect the production of urea directly proportional to the activity of Arginase II. Also: in the data most compounds retested in dose-response had high values. In kind it is functional. Conditions: 33.3 µM.

The target in assay [6] is T3, Proteasome subunit beta (Trypanosoma cruzi) (UniProt O96673).
T3 sequence (whole entry): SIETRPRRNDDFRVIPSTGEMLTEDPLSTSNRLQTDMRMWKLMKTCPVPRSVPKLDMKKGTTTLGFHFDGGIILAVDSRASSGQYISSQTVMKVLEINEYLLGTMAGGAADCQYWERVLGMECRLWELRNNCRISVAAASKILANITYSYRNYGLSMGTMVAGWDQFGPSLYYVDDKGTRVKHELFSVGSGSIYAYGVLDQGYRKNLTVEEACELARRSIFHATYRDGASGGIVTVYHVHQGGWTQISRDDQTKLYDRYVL
Kind of assay: Trypanosoma cruzi proteasome chymotrypsin-like activity (TcProtChymo) assay. Also: in the data most compounds retested in dose-response had high values. The class given is functional. Conditions: 9.37 µM.

Another assay is filed under the species Homo sapiens. Put plainly: To identify inhibition of the IFN signalling (Jak-Stat) pathway via expression of an eGFP reporter gene under the control of an IFN-stimulated response element (ISRE) containing MxA promoter. The class given is functional. Conditions: 30 µM. (In general: Reporter assays use an easily measured gene product as a stand-in for the process of interest.)

Assay [7] addresses T4, Tyrosyl-tRNA synthetase, putative (Trypanosoma cruzi (strain CL Brener)) (UniProt Q4DSP6).
T4 sequence (whole entry): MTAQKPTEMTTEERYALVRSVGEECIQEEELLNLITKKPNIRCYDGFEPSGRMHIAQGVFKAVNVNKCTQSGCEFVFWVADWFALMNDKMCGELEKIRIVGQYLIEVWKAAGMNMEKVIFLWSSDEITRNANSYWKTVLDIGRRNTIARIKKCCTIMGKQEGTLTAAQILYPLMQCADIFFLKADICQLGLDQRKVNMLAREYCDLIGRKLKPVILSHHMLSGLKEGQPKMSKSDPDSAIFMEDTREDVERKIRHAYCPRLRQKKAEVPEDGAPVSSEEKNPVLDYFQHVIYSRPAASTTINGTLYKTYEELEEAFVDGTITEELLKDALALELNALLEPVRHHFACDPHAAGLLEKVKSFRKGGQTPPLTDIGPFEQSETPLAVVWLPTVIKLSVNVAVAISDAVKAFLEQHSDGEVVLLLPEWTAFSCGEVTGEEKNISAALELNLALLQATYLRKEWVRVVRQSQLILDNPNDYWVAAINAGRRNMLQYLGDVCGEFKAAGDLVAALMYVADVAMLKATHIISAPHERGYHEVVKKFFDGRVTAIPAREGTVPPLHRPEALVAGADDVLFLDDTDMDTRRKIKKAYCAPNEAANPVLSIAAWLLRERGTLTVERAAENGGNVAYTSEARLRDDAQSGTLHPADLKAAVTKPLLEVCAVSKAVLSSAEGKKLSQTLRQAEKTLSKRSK
Put plainly: Trypanosoma cruzi tyrosyl tRNA synthetase (TcYRS) _High Tyrosine SOP. Also: in the data most compounds retested in dose-response had high values. In kind it is functional. As to conditions: 30 µM.

The target of assay [8] is T4, Tyrosyl-tRNA synthetase, putative (Trypanosoma cruzi (strain CL Brener)). Kind of assay: Trypanosoma cruzi tyrosyl tRNA synthetase (TcYRS) SOP. As to conditions: 30 µM. In kind it is functional.
Assay [9] concerns the target Chromo domain-containing protein 1 (Saccharomyces cerevisiae (strain ATCC 204508 / S288c) (Baker's yeast)) (UniProt P32657). Kind of assay: ScCHD-1 Enzyme Inhibition Assay. Also: in the data most compounds retested in dose-response had high values. The class given is functional. Conditions: 30 µM.

Sequence of Protein translocase subunit SecA (Escherichia coli (strain K12)) (P10408 whole entry): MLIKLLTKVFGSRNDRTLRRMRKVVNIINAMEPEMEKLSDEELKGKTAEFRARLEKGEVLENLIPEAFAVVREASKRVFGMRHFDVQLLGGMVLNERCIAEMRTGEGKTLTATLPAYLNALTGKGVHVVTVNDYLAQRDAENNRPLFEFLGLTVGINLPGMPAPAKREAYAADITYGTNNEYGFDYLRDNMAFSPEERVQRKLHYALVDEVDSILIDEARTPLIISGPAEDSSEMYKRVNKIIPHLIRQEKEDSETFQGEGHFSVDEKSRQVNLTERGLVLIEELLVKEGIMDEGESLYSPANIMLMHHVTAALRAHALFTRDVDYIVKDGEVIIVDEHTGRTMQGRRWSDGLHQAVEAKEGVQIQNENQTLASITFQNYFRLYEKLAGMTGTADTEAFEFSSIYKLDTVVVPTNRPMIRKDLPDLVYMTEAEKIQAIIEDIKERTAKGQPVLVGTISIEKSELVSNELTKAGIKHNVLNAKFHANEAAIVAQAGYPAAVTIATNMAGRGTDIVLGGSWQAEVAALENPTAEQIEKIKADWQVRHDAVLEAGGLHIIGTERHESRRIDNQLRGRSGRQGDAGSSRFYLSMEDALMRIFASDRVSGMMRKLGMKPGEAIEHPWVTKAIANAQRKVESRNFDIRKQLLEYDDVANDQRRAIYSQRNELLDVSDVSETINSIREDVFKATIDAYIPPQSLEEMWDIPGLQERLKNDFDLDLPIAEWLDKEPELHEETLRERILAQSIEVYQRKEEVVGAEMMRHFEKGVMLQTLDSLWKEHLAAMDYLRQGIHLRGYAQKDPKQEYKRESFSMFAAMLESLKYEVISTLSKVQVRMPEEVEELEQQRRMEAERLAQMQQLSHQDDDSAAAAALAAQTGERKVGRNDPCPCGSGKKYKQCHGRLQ
Sequence of Chromo domain-containing protein 1 (Saccharomyces cerevisiae (strain ATCC 204508 / S288c) (Baker's yeast)) (P32657 whole entry, the tested form may be a part): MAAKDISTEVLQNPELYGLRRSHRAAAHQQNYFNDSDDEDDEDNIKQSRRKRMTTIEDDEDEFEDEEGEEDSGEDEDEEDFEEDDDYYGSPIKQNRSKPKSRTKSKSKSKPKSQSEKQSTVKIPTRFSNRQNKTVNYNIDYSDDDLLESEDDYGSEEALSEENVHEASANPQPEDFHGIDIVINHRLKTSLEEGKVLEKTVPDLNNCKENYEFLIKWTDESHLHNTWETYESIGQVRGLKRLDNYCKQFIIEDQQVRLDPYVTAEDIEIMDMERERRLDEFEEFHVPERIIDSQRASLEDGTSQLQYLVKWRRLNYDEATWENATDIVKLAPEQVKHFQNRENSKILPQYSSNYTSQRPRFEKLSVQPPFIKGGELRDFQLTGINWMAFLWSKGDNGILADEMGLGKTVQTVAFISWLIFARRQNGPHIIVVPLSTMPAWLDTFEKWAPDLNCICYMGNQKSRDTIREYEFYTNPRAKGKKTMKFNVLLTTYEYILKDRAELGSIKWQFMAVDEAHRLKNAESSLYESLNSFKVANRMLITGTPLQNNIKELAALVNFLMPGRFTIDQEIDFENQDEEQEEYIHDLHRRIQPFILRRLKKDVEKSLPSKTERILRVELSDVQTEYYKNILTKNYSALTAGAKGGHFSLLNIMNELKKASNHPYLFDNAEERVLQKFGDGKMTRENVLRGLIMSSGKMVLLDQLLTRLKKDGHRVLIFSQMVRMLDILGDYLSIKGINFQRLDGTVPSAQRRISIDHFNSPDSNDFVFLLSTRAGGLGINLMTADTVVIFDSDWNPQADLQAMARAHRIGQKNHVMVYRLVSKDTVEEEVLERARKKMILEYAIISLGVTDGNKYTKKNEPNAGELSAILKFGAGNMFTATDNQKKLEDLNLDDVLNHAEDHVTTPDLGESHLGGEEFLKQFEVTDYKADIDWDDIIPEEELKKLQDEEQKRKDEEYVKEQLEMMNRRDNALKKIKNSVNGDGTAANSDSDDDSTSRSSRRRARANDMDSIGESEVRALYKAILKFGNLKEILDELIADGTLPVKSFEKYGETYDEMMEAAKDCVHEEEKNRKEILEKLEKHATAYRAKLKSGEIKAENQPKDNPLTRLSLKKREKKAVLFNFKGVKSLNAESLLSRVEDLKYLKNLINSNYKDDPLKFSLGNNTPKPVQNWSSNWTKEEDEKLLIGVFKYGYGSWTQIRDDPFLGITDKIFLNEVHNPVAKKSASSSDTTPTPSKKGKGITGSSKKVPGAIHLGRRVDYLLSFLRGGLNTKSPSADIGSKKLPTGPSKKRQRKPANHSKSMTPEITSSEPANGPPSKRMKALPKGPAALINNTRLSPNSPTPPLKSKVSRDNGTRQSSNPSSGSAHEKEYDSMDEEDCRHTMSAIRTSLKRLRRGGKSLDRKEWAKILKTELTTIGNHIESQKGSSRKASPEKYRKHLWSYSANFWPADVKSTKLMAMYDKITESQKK
Sequence of Sialic acid-binding Ig-like lectin 9 (Homo sapiens) (Q9Y336 whole entry): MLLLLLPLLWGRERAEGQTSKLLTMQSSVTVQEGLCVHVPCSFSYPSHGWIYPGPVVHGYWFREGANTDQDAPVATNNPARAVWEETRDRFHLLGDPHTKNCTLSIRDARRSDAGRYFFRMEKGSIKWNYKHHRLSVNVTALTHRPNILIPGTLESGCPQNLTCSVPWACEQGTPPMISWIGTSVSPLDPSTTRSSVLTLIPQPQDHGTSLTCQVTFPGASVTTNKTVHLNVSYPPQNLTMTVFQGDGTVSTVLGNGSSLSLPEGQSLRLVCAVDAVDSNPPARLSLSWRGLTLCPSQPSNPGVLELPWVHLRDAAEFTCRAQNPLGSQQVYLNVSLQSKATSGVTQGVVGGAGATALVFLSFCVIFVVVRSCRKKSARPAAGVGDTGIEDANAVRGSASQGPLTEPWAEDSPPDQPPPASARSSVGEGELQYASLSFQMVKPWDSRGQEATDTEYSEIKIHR

`Cc1cc(C)n(CC2CCCN2C(=O)CCCc2ccccn2)n1` (stereo not given): the Percent Effect is -6.25% in [1]; 2.63% in assay [2]; 5.48% in assay [3]; 0.753% in assay [4]; -3.76% with Trypanosoma cruzi; 2.68% in [5]. Also, the Percent Effect was 10.9% in [6]; 16.9% in the assay filed under Homo sapiens; 1.47% in [7]; 4.88% in [8]; -3.06% in [9].
As for `CC(C)c1nc(C2CCCN2CCCc2nc3ccccc3o2)no1` (stereo not given), the Percent Effect in assay [1] is -2.74%; in assay [2], -8.11%; in assay [3] it was -9.61%; in assay [4], 9.51%; in the assay on Trypanosoma cruzi it was 1.42%; in [5] it was -6.81%. The Percent Effect in [6] is -1.62%; in the assay listed under Homo sapiens it was 5.36%; in [7], 2.46%; in [8] it was -6.17%; in [9] it was 0.486%.
Regarding `O=C(Cn1cnc(NC(=O)CC2CCCC2)n1)NCc1ccccc1`, the Percent Effect is -6.6% in assay [1]; 15.8% in assay [2]; -2.47% in assay [3]; 8.52% in assay [4]; 9.96% with Trypanosoma cruzi; -1.53% in assay [5]. The Percent Effect in assay [6] is 2.84%; in the assay filed under Homo sapiens, 11.9%; in [7], 6.37%; in assay [8], 17.1%; in assay [9], -12.2%.
Regarding `CC1CCN(CCCNS(=O)(=O)c2cccc(F)c2)CC1`, the Percent Effect in assay [1] is -4.57%; in assay [2], 7.79%; in [3] it was 0.601%; in [4] it was 5.46%; in the assay on Trypanosoma cruzi it was -2.46%; in assay [5] it was -13.8%. The Percent Effect in [6] was 0.166%; in the assay filed under Homo sapiens it was -11.1%; in assay [7], 5.38%; in assay [8], 13.6%; in [9], -2.91%.
Regarding `Cc1ccc(N2CCCN(C(=O)C(C(C)C)n3cncn3)CC2)nn1` (stereo not given), the Percent Effect in [1] is -1.22%; in assay [2] it was 16.2%; in assay [3] it was -7.95%; in [4], 9.29%; in the assay on Trypanosoma cruzi, 3.62%; in assay [5], 2.03%. The Percent Effect is 9.16% in assay [6]; 9.49% in the assay filed under Homo sapiens; 7.92% in [7]; 25.6% in assay [8]; -6.51% in [9].
On to `Cc1cnn(CC2CCCCN2C(=O)c2ccc3nnc(C)n3c2)c1` (stereo not given), for which the Percent Effect in assay [1] is 3.48%; in assay [2] it was 13%; in [3], -0.0421%; in assay [4] it was -9.14%; with Trypanosoma cruzi, -4.6%; in assay [5], -1.9%. In addition, the Percent Effect in assay [6] was 15.9%; in the assay listed under Homo sapiens, 21%; in assay [7] it was 5.71%; in [8], 18.8%; in [9], -5.8%.
With `Cc1ccc(C(=O)N2CCCC(C(=O)N3CCCCC3)C2)c(O)c1` (stereo not given), the Percent Effect in [1] is -7.91%; in assay [2], 10.8%; in [3], -4.33%; in [4] it was -0.223%; in the assay with Trypanosoma cruzi, -5.19%; in assay [5], -1.2%. The Percent Effect was -2.7% in assay [6]; 12.5% in the assay listed under Homo sapiens; 2.46% in assay [7]; 1.24% in assay [8]; -4.49% in assay [9].
Consider `CC(C)(O)CN1CCN(C(=O)c2cc3ccccc3c(=O)[nH]2)CC1`, for which the Percent Effect in [1] was 0.132%; in [2], 2.63%; in assay [3], 5.98%; in [4], -1.12%; with Trypanosoma cruzi it was -3.6%; in assay [5] it was -2.37%. For the same compound, the Percent Effect was 7.57% in assay [6]; -8.77% in the assay listed under Homo sapiens; 7.45% in [7]; 13% in [8]; -5.58% in [9].
For `Cn1cc(C(=O)NCc2cn3c(n2)CN(CC2CCOCC2)CC3)cn1`, the Percent Effect in [1] was -2.09%; in [2] it was 5.41%; in assay [3], 26.2%; in assay [4], -3.62%; in the assay with Trypanosoma cruzi, -1.95%; in assay [5] it was 1.67%. Besides, the Percent Effect in [6] is 11.9%; in the assay filed under Homo sapiens, 20.1%; in assay [7] it was 7.92%; in [8], 15.8%; in [9] it was -0.801%.
Regarding `CCCc1nc(CN2CCCC(Cn3cncn3)C2)no1` (stereo not given), the Percent Effect was -6.43% in [1]; -1.27% in [2]; 0.957% in assay [3]; -0.585% in [4]; 0.718% with Trypanosoma cruzi; 0.215% in [5]. The Percent Effect in assay [6] is 2.06%; in the assay filed under Homo sapiens it was 4.36%; in [7] it was 5.21%; in [8], 15.2%; in [9] it was -25.2%.
